The term inhibition denotes the drop in the measured response relative to a control, in per cent.

Structures are written as SMILES.

Drawing on ChEMBL document CHEMBL1961873, “Compounds: GSK PKIS; Assays: Nanosyn kinase panel” (2012), this text covers inhibition for 2 compounds.

Test [1] concerns the target Protein kinase C gamma type (Homo sapiens) (UniProt P05129). Particulars: at 1 µM.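 Further: each value is an averaged percent inhibition of the enzyme.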
For test [2], the target named is T1, Protein kinase C iota type (Homo sapiens) (UniProt P41743).
T1 sequence (whole entry): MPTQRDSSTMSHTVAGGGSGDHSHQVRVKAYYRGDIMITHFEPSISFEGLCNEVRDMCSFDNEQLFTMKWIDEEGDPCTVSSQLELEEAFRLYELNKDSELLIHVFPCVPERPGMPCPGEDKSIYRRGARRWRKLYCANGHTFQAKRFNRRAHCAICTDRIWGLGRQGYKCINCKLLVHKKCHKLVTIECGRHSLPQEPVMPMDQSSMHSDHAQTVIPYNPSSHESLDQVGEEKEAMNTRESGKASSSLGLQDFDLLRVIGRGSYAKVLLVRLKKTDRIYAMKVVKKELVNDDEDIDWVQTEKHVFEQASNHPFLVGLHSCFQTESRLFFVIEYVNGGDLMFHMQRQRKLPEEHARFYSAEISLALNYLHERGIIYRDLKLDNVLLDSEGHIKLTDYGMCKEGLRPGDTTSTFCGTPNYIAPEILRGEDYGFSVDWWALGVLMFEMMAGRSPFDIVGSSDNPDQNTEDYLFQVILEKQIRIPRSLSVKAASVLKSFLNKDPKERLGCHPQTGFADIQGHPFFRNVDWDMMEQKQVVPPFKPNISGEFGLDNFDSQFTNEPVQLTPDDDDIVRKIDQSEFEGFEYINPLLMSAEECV
Particulars: at 0.1 µM.

Test [3] concerns the target T1, Protein kinase C iota type (Homo sapiens). Particulars: at 1 µM.
The target of test [4] is Protein kinase C theta type (Homo sapiens) (UniProt Q04759). To be noted: at 0.1 µM.
Chain of Protein kinase C theta type (Homo sapiens) (Q04759 whole entry, looked up): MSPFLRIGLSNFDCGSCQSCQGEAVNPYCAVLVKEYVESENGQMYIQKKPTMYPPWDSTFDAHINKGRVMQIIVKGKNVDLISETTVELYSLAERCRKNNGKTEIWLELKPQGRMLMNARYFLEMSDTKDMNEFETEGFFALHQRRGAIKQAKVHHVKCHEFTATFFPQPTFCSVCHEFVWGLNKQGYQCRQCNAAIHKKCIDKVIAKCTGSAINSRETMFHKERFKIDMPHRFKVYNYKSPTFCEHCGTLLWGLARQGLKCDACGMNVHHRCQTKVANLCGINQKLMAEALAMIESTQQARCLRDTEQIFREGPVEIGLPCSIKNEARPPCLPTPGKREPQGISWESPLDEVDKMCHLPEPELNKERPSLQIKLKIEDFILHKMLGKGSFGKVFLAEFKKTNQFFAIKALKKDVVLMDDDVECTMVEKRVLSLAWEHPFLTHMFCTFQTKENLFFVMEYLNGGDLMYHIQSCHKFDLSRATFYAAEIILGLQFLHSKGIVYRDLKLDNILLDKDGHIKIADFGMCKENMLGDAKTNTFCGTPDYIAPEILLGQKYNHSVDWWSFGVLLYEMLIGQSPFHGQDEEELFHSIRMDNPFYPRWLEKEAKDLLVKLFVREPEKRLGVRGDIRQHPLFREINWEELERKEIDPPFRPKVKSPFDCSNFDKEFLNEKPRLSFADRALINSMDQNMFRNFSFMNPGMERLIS
Test [5] shares this target. To be noted: at 1 µM.
Test [6] concerns the target Protein kinase C beta type (Homo sapiens) (UniProt P05771). To be noted: at 0.1 µM.
Test [7] has the same target. Particulars: at 1 µM.
For test [8], the target named is T2, Serine/threonine-protein kinase D1 (Homo sapiens) (UniProt Q15139).
T2 sequence (whole entry): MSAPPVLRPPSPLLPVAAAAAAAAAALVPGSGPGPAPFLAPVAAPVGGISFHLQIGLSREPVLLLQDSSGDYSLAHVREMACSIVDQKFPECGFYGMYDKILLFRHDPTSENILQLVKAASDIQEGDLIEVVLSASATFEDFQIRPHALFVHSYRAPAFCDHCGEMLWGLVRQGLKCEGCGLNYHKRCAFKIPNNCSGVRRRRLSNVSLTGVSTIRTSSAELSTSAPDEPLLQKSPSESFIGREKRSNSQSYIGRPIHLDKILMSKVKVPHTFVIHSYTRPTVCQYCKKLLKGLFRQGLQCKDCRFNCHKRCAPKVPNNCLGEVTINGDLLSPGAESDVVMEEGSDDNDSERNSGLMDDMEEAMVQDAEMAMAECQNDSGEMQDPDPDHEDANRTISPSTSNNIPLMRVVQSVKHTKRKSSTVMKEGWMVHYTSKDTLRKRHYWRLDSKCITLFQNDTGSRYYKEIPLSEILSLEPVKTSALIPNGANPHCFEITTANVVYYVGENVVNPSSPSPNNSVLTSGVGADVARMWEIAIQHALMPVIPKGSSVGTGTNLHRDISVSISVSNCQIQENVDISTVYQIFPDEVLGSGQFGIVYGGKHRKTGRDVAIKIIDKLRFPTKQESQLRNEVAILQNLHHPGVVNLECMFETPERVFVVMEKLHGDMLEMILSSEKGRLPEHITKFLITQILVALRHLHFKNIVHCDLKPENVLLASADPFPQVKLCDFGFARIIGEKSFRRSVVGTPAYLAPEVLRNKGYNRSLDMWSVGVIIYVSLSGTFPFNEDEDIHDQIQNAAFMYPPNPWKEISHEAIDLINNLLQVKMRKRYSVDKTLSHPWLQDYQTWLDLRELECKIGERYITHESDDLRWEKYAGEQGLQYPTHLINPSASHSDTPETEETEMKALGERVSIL
Particulars: at 0.1 µM.

Test [9] deals with T2, Serine/threonine-protein kinase D1 (Homo sapiens). Particulars: at 1 µM.
Test [10] has as its target T3, Serine/threonine-protein kinase D2 (Homo sapiens) (UniProt Q9BZL6).
T3 sequence (whole entry): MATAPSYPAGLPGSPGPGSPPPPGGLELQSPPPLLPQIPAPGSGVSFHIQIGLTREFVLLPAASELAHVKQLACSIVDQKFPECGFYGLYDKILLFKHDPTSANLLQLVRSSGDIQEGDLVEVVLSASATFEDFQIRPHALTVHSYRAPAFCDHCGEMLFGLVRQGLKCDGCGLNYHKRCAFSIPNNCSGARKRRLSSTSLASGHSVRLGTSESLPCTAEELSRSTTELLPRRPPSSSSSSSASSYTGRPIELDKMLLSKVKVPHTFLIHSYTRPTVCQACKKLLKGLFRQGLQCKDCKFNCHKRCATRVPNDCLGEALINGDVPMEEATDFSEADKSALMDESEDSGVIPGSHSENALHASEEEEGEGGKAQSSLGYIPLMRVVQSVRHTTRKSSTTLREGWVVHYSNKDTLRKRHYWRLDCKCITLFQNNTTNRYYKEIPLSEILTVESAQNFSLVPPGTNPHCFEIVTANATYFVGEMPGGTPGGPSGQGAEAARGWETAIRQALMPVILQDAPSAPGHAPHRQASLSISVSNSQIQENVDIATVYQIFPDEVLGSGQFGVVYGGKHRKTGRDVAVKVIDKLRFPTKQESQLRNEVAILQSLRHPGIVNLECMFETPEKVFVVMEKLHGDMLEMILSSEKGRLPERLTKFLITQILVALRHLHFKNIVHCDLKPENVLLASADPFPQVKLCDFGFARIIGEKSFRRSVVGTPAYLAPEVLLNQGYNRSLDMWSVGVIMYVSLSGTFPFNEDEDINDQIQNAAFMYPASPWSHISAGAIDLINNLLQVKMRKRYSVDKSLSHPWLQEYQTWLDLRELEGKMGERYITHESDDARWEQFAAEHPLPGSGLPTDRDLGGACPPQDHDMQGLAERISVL
Particulars: at 0.1 µM.

The target of test [11] is T3, Serine/threonine-protein kinase D2 (Homo sapiens). Particulars: at 1 µM.
Test [12] concerns the target T4, Serine/threonine-protein kinase D3 (Homo sapiens) (UniProt O94806).
T4 sequence (whole entry): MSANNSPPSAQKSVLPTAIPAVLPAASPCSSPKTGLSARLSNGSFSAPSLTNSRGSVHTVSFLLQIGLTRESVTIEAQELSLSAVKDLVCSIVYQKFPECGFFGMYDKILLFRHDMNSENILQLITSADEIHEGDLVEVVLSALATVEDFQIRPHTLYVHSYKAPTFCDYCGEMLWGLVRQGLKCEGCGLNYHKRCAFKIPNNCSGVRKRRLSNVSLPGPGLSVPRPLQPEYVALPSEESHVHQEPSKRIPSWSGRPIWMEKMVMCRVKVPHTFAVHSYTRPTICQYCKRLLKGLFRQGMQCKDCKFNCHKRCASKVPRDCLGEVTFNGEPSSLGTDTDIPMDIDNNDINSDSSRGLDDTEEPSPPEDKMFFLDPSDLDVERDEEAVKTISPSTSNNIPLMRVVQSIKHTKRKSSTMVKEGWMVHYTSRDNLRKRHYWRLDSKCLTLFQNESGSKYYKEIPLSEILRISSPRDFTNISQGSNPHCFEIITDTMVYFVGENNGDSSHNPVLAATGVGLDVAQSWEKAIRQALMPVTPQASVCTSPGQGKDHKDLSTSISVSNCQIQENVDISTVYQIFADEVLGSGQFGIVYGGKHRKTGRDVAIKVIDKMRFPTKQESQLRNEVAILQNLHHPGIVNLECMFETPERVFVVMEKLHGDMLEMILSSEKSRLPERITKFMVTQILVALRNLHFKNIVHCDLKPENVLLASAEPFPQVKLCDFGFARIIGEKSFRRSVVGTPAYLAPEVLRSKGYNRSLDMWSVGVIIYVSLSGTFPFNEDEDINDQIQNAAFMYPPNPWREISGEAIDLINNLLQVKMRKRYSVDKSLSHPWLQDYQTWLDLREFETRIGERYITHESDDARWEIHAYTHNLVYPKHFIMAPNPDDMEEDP
To be noted: at 0.1 µM.

Test [13] has as its target T4, Serine/threonine-protein kinase D3 (Homo sapiens). To be noted: at 1 µM.
Test [14] deals with T5, cGMP-dependent protein kinase 1 (Homo sapiens) (UniProt Q13976).
T5 sequence (whole entry): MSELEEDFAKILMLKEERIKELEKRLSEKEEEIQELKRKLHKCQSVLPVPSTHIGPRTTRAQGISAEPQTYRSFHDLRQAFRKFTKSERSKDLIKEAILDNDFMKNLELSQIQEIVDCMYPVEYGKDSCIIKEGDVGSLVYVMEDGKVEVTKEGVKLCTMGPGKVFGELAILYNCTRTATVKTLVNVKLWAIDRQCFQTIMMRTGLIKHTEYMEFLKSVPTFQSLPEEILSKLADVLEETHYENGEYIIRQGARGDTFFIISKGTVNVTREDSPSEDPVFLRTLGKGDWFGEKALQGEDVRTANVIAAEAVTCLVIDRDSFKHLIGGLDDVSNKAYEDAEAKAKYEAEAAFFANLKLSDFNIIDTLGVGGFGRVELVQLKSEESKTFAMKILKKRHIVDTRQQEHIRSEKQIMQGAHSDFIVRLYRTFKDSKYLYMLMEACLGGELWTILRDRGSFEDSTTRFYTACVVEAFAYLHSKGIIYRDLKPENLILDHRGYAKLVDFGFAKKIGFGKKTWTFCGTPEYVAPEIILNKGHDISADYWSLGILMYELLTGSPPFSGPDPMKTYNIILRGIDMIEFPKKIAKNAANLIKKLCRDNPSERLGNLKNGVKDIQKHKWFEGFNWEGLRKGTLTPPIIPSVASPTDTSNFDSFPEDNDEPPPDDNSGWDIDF
To be noted: at 0.1 µM.

Test [15] concerns the target T5, cGMP-dependent protein kinase 1 (Homo sapiens). To be noted: at 1 µM.
Test [16] has as its target T6, cGMP-dependent protein kinase 2 (Homo sapiens) (UniProt Q13237).
T6 sequence (whole entry): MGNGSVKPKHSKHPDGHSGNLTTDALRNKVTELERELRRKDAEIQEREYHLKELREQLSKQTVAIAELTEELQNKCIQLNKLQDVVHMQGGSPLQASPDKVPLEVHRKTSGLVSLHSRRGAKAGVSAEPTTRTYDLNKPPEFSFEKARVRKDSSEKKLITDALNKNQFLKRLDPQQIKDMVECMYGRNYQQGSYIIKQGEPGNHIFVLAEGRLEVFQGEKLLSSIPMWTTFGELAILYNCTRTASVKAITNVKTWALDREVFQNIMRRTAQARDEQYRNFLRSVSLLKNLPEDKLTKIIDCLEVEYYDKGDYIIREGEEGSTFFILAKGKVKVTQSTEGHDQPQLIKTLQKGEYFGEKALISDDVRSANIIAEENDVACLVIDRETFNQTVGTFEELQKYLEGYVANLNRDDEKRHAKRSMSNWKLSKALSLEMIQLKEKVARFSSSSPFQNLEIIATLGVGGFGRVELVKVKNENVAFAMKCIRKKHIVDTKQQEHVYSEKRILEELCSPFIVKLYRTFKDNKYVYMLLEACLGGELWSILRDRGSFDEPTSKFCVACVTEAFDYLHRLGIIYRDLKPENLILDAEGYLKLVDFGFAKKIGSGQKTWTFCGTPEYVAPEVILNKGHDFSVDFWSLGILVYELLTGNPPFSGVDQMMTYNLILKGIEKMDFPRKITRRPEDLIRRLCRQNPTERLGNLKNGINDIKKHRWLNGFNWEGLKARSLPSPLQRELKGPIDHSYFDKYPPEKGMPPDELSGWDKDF
To be noted: at 0.1 µM.

Test [17] addresses T6, cGMP-dependent protein kinase 2 (Homo sapiens). To be noted: at 1 µM.
In test [18] the target is T7, cAMP-dependent protein kinase catalytic subunit PRKX (Homo sapiens) (UniProt P51817).
T7 sequence (whole entry): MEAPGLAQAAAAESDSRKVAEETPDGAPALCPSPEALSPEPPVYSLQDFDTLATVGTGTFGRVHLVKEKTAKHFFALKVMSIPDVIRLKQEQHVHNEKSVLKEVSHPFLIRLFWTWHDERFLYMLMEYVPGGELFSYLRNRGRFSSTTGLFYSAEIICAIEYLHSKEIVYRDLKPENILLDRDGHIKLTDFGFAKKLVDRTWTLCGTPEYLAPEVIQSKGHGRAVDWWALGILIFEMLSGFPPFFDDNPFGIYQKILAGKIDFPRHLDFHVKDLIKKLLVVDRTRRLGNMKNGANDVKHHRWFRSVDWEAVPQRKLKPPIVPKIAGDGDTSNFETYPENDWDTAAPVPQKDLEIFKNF
To be noted: at 0.1 µM.

Test [19] deals with T7, cAMP-dependent protein kinase catalytic subunit PRKX (Homo sapiens). Particulars: at 1 µM.
For test [20], the target named is Rho-associated protein kinase 1 (Homo sapiens) (UniProt Q13464). Particulars: at 0.1 µM.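 Further: values are mean percent inhibition of ROCK1.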
Chain of Rho-associated protein kinase 1 (Homo sapiens) (Q13464 2-1354 limits assumed): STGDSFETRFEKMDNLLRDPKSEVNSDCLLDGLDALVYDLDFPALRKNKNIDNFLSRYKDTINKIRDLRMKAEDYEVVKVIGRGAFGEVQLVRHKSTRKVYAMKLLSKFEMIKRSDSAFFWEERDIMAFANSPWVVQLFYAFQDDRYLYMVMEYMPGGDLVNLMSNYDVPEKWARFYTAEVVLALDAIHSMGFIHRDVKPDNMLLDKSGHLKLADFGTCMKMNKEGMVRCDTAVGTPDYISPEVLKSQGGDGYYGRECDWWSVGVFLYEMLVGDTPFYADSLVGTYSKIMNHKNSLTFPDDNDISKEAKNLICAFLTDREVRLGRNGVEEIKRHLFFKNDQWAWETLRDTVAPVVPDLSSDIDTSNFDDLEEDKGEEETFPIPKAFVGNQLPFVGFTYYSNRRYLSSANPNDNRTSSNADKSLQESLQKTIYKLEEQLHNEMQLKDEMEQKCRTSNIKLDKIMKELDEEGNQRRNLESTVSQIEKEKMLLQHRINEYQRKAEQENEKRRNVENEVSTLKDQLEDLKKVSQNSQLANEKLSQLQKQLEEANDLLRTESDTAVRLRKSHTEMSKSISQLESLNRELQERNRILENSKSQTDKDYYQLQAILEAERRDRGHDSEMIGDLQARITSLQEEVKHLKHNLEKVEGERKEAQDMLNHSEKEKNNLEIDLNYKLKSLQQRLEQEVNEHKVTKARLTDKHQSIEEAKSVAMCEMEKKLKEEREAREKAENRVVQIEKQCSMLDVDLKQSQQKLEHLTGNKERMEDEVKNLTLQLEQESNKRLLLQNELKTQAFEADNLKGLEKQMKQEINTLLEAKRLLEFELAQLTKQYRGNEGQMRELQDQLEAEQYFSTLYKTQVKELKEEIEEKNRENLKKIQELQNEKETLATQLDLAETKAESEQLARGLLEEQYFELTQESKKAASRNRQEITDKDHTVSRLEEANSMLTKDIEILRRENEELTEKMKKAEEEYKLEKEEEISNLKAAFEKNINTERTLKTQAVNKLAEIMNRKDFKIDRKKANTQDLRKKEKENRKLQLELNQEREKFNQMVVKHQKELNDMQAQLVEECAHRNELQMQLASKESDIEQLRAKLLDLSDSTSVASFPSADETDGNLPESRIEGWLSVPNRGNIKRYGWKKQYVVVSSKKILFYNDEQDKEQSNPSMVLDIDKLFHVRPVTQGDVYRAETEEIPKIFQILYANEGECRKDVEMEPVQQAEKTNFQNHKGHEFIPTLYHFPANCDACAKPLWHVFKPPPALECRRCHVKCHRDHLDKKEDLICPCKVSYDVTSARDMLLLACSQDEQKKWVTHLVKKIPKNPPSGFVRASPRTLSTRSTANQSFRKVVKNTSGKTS

Chain of Protein kinase C beta type (Homo sapiens) (P05771 2-671 limits assumed): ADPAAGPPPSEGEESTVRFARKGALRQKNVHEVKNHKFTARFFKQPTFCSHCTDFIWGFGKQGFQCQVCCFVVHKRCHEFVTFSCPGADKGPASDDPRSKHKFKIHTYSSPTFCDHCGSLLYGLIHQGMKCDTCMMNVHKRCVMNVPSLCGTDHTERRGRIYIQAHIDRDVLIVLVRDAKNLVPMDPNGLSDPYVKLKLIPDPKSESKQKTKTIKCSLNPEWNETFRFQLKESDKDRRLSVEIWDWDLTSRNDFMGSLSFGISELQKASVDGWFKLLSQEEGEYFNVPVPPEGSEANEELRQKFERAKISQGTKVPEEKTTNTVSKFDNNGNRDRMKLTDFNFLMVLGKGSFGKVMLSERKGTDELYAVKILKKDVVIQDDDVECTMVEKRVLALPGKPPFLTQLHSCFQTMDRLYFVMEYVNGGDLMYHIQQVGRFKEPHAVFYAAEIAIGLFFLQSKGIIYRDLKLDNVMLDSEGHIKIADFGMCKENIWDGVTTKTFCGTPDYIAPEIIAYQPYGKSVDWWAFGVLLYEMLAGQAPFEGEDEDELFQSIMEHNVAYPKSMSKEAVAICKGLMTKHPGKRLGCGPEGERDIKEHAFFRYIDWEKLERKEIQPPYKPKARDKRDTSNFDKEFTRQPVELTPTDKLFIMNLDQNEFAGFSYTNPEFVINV

`COc1cc(N2CCN(C(C)C)CC2)ccc1Nc1nc(Nc2ccc(F)cc2C(=O)NC[C@@H](O)CO)c2cc[nH]c2n1`: the inhibition in test [1] was 7.34%; in [2] it was 2.87%; in test [3] it was 0.36%; in test [4], 3.85%; in [5] it was 6.2%; in test [6], 1.04%. The inhibition turned out to be 2.5% in test [7]; 1.65% in [8]; 13.4% in [9]; 3.16% in test [10]; 17.5% in test [11]; 3.93% in [12]. Also, the inhibition in test [13] amounted to 20.7%; in test [14] it was 7.74%; in [15], 35.1%; in [16], 2.82%; in test [17] it was 8.2%; in test [18], 2.99%. Also, the inhibition came out at 6.02% in test [19] and 1.24% in [20].

As to `CCc1cccc(CC)c1/C=C/c1cncc(C(=O)NC)c1`, the inhibition was 2.81% in test [1]; 2.1% in test [2]; 3.47% in [3]; 1.41% in test [4]; -0.25% in test [5]; 0.14% in test [6]. Moreover, the inhibition in test [7] was -0.35%; in [8], 2.52%; in [9], 6.44%; in test [10], 3.28%; in [11] it was 7.18%; in test [12], 3.3%. The inhibition worked out at 7.02% in [13]; 2.74% in [14]; 2.71% in test [15]; 1.38% in test [16]; 1.83% in test [17]; 3.9% in test [18]. Besides, the inhibition in test [19] is -1.34%; in test [20], 0.87%.
